Source: PubChem BioAssay (NCATS)
Results filed as inconclusive are left out. Unmarked numbers belong to inactive results. Calls of active or inactive are those of the source. Calls follow the shape of the dose curve; as a rule, active = well fitted cell-killing curve with a large enough effect; inconclusive = small, poorly fitted or top-dose-only effect; inactive = flat fitted curve, though single readings scatter.

Assay: Cell Viability - LYMP2-002 (AID 977);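 also: compound exposure lasted 24 h at 37 °C; plate controls were DMSO only for no effect and 92 µM tetraoctylammonium bromide for full effect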
Conditions: LYMP2-002 lymphoblastoid cell viability, qHTS; series mostly up to 92.2 µM; activity change, negative = cytotoxic: at the top concentration
Excerpt: NIH Chemical Genomics Center [NCGC]
NIH Molecular Libraries Screening Centers Network [MLSCN]
National Institutes of Environmental Health Sciences [NIEHS]
National Toxicology Program [NTP]
We have developed a 1536-well cell-based assay for quantitative high throughput screening (qHTS) against a number of cell lines to determine in vitro cytotoxicity of small molecules. This particular assay uses a human lymphoblastoid cell line (LYMP2-002) purchased from Coriell Institute for Medical Research.
NCGC Assay Protocol Summary:
The CellTiter-Glo luminescent cell viability assay (Promega) is a homogeneous method to measure the number of viable cells in culture. The end point readout of this assay is based on quantitation of intracellular ATP, an indicator of metabolic activity, using the luciferase reaction. Luciferase catalyzes the oxidation of beetle Luciferin to oxyluciferin and light in the presence of ATP. The luminescent signal is proportional to amount of ATP present.
Using the CellTiter-Glo luminescent cell viability assay, the amount of cellular ATP was measured in the lymphoblastoid cell line with complete culture medium following compound treatment for 24 hours. The assay was performed in opaque white Kalypsys 1536-well plates. In the screen, tetraoctylammonium bromide was used as positive control. Library compounds were measured for their ability to cause acute toxicity in the cell line, as reflected by a decrease in intracellular ATP levels, in a concentration-dependent manner. […] AC50 values were determined from concentration-response data modeled with the standard Hill equation.
qHTS protocol for CellTiter Glo lymphoblastoid cellular assay
[Step] [Parameter] [Value] [Description]
1. Reagent; 5 uL; 2500 lymphoblastoid cells/well
2. Time; 5 hr; 37 C incubation
4. Controls; 23 nL; Tetraoctylammonium bromide 6.4pM to 92 uM
5. Time; 24 hr; 37 C incubation
6. Reagent; 5 uL; CellTiter Glo reagent
7. Time; 30 min; Room Temperature
8. Detection; Luminescence; Viewlux plate reader
Keywords: cell viability, cytotoxicity, lymphoblastoid cell line, luminescence, NTPHTS, NTPHTS_NCGC, NIEHS, DSSTox, MLSMR, MLSCN, NIH Roadmap, qHTS, NCGC

Structure (SMILES)	activity change, negative = cytotoxic [%]	Potency
C=CC(=O)OCC	-7.4	
CCSC(=O)Cl	-2.46	
COC1=CC(=O)OC(CCc2ccccc2)C1 (stereo not given)	-4.96	
CCCOC(=O)c1ccccc1C(=O)OCCC	-3.73	
O=C=NC1CCCCC1		inactive
CC(C)(c1ccccc1)c1ccc(O)cc1	-5.59	
C[C@]12CC[C@H]3[C@@H](CCC4=CC(=O)CC[C@@]43C)[C@@H]1CC[C@@H]2O	1.1	
CCC[CH2][Sn]([Cl])([Cl])[Cl]	-10.4	
Nc1c(Cl)c(Cl)nc(C(=O)O)c1Cl	-0.41	
C=CCOC(=O)c1ccccc1N	-3.18	
S=C=Nc1cccc2ccccc12	14.2	
O=C(O)COc1ccc(Cl)cc1Cl		inactive
CCCCOCCOP(=O)(OCCOCCCC)OCCOCCCC	-14.8	
Nc1ccccc1Cl	13.7	
O=C(Cl)C(Cl)(Cl)Cl	-0.949	
CC(C)(OO)c1ccccc1	-18.2	
NC(=S)Nc1ccccc1		inactive
Cc1cccc([N+](=O)[O-])c1	-12	
CCCCCCCCCc1ccc(O)cc1	-4.06	
O=NN(c1ccccc1)c1ccccc1	2.19	

Structure (SMILES)	activity change, negative = cytotoxic [%]	Potency
BrCCBr	15.2	
Clc1nc(Cl)nc(Cl)n1	-3.75	
CCOP(=S)(OCC)Oc1ccc([N+](=O)[O-])cc1		inactive
C=CC1CC=CCC1 (stereo not given)	0.219	
C[N+](C)(C)Cc1ccccc1	-10.4	
C=CC(=C)C	0.599	
c1ccc(OP(Oc2ccccc2)Oc2ccccc2)cc1	-10.7	
ClC(Cl)=C(Cl)C(Cl)=C(Cl)Cl	-2.85	
CCCSC(=O)Cl	-12.5	
O=C(Cl)/C=C/C(=O)Cl	3.74	
Clc1ccc2ccccc2c1	-6.33	
CC(C)(C)OOC(C)(C)C	13.8	
CCNc1nc(Cl)nc(NC(C)C)n1	1.7	
O=[N+]([O-])c1cccc2ccccc12	13.1	
CC(=O)[O-].CC(=O)[O-].O.O.O.[Pb+2]		inactive
Clc1nc(Cl)nc(Nc2ccccc2Cl)n1	6.29	
CCOc1ccc(N)cc1	-4.82	
CCOP(=S)(OCC)SCSC(C)(C)C	-10.9	
Oc1ccc(Cl)cc1Cl	-4.83	
COC(=O)NC(=S)Nc1ccccc1NC(=S)NC(=O)OC	19	
